Source: PubChem BioAssay (National Center for Advancing Translational Sciences (NCATS))
IL2 activator: qHTS of IL-2 Activators. IL-2 activation reporter assay, cell-based qHTS; stimulated with anti-CD3/CD4/CD28 beads; in transgenic mouse T cells. activation, % (series mostly up to about 46 µM). 360,000 compounds, 0.065% hits. AID 652025, 2013; in the data active = activation above about 50%; inconclusive = mostly about 30% to 49%; note: 0% is about no effect
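Readout is EGFP and DsRed signal by fluorescent plate cytometry after 18 h at 37 degrees C. Transgenic mouse T cells (750/well) received compound for 60 min before bead stimulation (anti-CD3, anti-CD4, anti-CD28); memory T cells served as non-tolerant control.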
Nrf2 activator: qHTS of Nrf2 Activators. AREc32 ARE-luciferase reporter (MCF7-derived line), luminescence, 24 h. Potency, µM (doses to about 46.1 µM), for the others: at the highest dose activation, hits mostly activators. 410,000 compounds, 0.31% hits. AID 624171, 2012; note: potency is the fitted concentration of half-maximal effect; % of control where 0% means no effect; nearly all actives have a fitted effect of over 65% in size
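For detection, Steady-Glo was added and plates sat 30 min at RT; before that, AREc32_Fluc cells grown overnight in OPTI-MEM/5% FBS had been treated with 23 nL compound for 24 hr at 37 deg C.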
ELG1 repair inh: qHTS screen for small molecules that inhibit ELG1-dependent DNA repair in human embryonic kidney (HEK293T) cells expressing luciferase-tagged ELG1; HEK293T ELG1-luciferase reporter, luminescence, 16 h; DNA damage induced by 5-fluorouridine; Potency, µM (series often up to 46.1 µM), without a hit: at the top dose activity change, negative = inhibition, usual class: inhibitors; 330,000 compounds, 2.3% hits; note: potency is the fitted concentration of half-maximal effect; % is set by controls: 0 for no effect and ±100 for the full control effect; nearly all actives have a fitted effect of over 55% in size
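Step one: seed 2,000 cells per well. Step two: pin-transfer compound or DMSO alongside 5-fluorouridine. Step three: incubate 16 hr, 37 °C, 5% CO2. Step four: add ONE-Glo, wait 30 min, read luminescence.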
BRCA1 expr up: qHTS Assay to Identify Small Molecule Activators of BRCA1 Expression. MCF7-BRCA1-FFLuc reporter, luminescence, 48 h; response scale: scaled: vehicle 0%, 10 µM genistein 100%. Potency, µM (top dose mostly 46.1 µM), without a hit: at the top dose activation, usual class: activators. 380,000 compounds, 1.1% hits; note: potency is the fitted concentration of half-maximal effect; nearly all actives have a fitted effect of over 80% in size
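Using MCF7 cells harboring a BRCA1 firefly luciferase reporter, plated 2 h before compound pinning, the screen measured luminescence after 48 h incubation. Responses were normalized to DMSO and 10 microM genistein, then fitted for concentration-effect.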
Numbers without * were called inactive. An excerpt weighted towards active compounds, which were near 3.1% of everything screened. Unless noted, calls come from the whole dose curve; as a rule, active = well fitted curve in the direction sought with a large enough effect; inconclusive = small, poorly fitted or top-dose-only effect, or another doubt; inactive = no such curve, though single readings can be large; an effect the other way counts as inactive or inconclusive.

Results for O=C(C1CCCN(c2ncnc3c2nc2n3CCCCC2)C1)N1CCN(c2cccc(Cl)c2)CC1 (centres undefined) ?
IL2 activator: 1; Nrf2 activator: -2%; ELG1 repair inh: 8.2µM*; BRCA1 expr up: -75%

What do the screens show for `COc1cc(C(=O)Nc2ccc3c(c2)OCCO3)ccc1OC(F)F`?
IL2 activator: 0; Nrf2 activator: 2%; ELG1 repair inh: inconclusive; BRCA1 expr up: 11µM*

How did Cc1ccccc1NC(=O)CSc1nc2c(oc3ccccc32)c(=O)n1Cc1ccco1 do in these assays?
Nrf2 activator: 5%; BRCA1 expr up: 20%

Results for Cc1cccc2cc(CN(Cc3ccccc3)Cc3nnnn3Cc3ccccc3)c(=O)[nH]c12 ?
BRCA1 expr up: 4%

What do the screens show for `Cc1c(C(=O)Nc2ccccc2)cn2c(nc3ccccc32)c1C#N`?
IL2 activator: -1; Nrf2 activator: 0%; ELG1 repair inh: 4%; BRCA1 expr up: -1%

What do the screens show for `COc1ccc(C(C(=O)NC(C)(C)C)N(Cc2cccs2)C(=O)CCC(=O)Nc2cc(C)on2)cc1` (centres undefined)?
IL2 activator: -2; Nrf2 activator: 0%; ELG1 repair inh: inconclusive; BRCA1 expr up: -24%

Results for CCN(CC)C(=S)SCC(=O)c1ccc(Br)cc1 ?
IL2 activator: 3; Nrf2 activator: 3%; ELG1 repair inh: inconclusive; BRCA1 expr up: 13µM*

Results for O=[N+]([O-])c1ccccc1/C=C/C=N/N1CCCCC1 ?
IL2 activator: -3; Nrf2 activator: 15%; ELG1 repair inh: inconclusive; BRCA1 expr up: 2.8µM*

Results for COc1ccc(C(=O)O/N=C(\N)c2ccc(OC)c(OC)c2)cc1 ?
IL2 activator: 1; Nrf2 activator: 4%; ELG1 repair inh: inconclusive; BRCA1 expr up: 13µM*

How did Cc1cc(C(=O)COC(=O)Cc2n[nH]c(=O)c3ccccc23)c(C)n1-c1cccc(C(F)(F)F)c1 do in these assays?
IL2 activator: 1; Nrf2 activator: 5%; ELG1 repair inh: 23µM*; BRCA1 expr up: -27%

How did CCOc1ccc(OCC)c(NC(=O)C(NS(=O)(=O)c2ccc(Br)s2)c2ccccc2)c1 (centres undefined) do in these assays?
Nrf2 activator: 2%

Results for COC(=O)c1cc(N=Nc2c(C)[nH]c3ccccc23)cc(C(=O)OC)c1 ?
IL2 activator: 0; Nrf2 activator: 2%; ELG1 repair inh: 1%; BRCA1 expr up: -1%

Results for COc1cc(CCC(=O)Nc2ccc(Cl)c(C(F)(F)F)c2)cc(OC)c1OC ?
IL2 activator: -1; Nrf2 activator: 0%; ELG1 repair inh: inconclusive; BRCA1 expr up: -23%

What do the screens show for `O=C(/C=C/c1ccc2ccccc2n1)N1CCN(S(=O)(=O)c2ccccc2F)CC1`?
IL2 activator: -1; Nrf2 activator: 5%; ELG1 repair inh: 16µM*; BRCA1 expr up: -54%

Results for O=[N+]([O-])c1cc(/C=N/N2CCN(c3ccccc3)CC2)ccc1Cl ?
IL2 activator: -4; Nrf2 activator: 4%; ELG1 repair inh: 19%; BRCA1 expr up: 21%

What do the screens show for `O=C(NNC1=Nc2ccccc2SC1)c1ccc(F)cc1`?
IL2 activator: 0; Nrf2 activator: 9%; ELG1 repair inh: 9.2µM*; BRCA1 expr up: -67%

How did CC1(C(=O)Nc2ccc(Cl)c(Cl)c2)CCN1C(=O)Cc1ccc(-c2ccccc2)cc1 (centres undefined) do in these assays?
IL2 activator: 0; Nrf2 activator: 1%; BRCA1 expr up: -6%

How did CCC(C)Cn1c(COc2ccc(OC)cc2)nc2ccccc21 (centres undefined) do in these assays?
Nrf2 activator: 0%

What do the screens show for `Cc1ccc(NC(=O)Cc2nc(COC(=O)Cc3cccc(C(F)(F)F)c3)cs2)cc1`?
IL2 activator: 0; Nrf2 activator: 3%; ELG1 repair inh: 22%; BRCA1 expr up: 34%

Results for COc1ccc(Cl)cc1C(=O)OCC(=O)Nc1sccc1C(N)=O ?
IL2 activator: 4; Nrf2 activator: 3%; ELG1 repair inh: 23µM*; BRCA1 expr up: -27%

What do the screens show for `[O-][N+](=NC1C=Cc2ccccc21)C1C=Cc2ccccc21` (centres undefined)?
BRCA1 expr up: -8%

What do the screens show for `CC(C)N(Cc1ccccc1)C(=O)C1CCCN(c2ncnc3onc(-c4ccc(F)cc4)c23)C1` (centres undefined)?
Nrf2 activator: 1%
